# Sm TGR block – blocks Schistosoma mansoni thioredoxin glutathione reductase. Q962Y6. purified TGR, DTNB reduction, TNB absorbance 405 nm. Potency, µM (highest dose often 114 µM), without a hit: at the top dose activity change, negative = inhibition, most hits filed as inhibitors. actives 3% (n = 360,000); active = well fitted inhibition curve with a large enough effect; inconclusive = small, poorly fitted or top-dose-only effect; inactive = no such curve, though single readings can be large or run the other way; also: potency is read from the fitted curve at half-maximal effect; % is scaled to controls: 0 for no effect and ±100 for the full control effect; nearly all actives have a fitted effect of over 60% in size
#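 First, TGR (20 nM dispensed) and NADPH were mixed with compound. Second, a 15 min room-temperature incubation followed. Third, further NADPH and then DTNB were added to start the reaction. Finally, TNB absorbance was monitored kinetically.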
# Shiga inhibitor – Shiga toxin inhibition | AID 2315 | actives 9.2% (n = 290,000) | inhibition, % at 38.7 µM | Vero cells, Shiga toxin protein synthesis inhibition reporter; in the data active = inhibition mostly above about 28%, no sharp cut-off; inactive = mostly below about 43%; also: 0% is about no effect
# CHX counter – affects cycloheximide protein synthesis inhibition readout, counter-screen | cell reporter, cycloheximide protein synthesis inhibition counterscreen | max response, % | actives 12% (n = 300,000) | AID 2314; in the data active = max response mostly above about 13%, no sharp cut-off; inactive = mostly below about 14%; also: read at 38.3 µM for the half of the compounds with a filed dose; 0% is about no effect
# FMDV inh – blocks foot and mouth disease virus; FMDV antiviral cell-based qHTS; Potency, µM (titrated, usually from 57.9 µM), for the others: top-dose activity change, negative = inhibition, most hits filed as inhibitors; actives 1.2% (n = 410,000); calls by dose curve; tested in HEK293T cells; also: read-out not given here; potency is read from the fitted curve at half-maximal effect; % is scaled to controls: 0 for no effect and ±100 for the full control effect; nearly all actives have a fitted effect of over 45% in size
# Active calls of the source: *; ? = inconclusive; / = no result shown. Only some compounds are listed: those with a hit (about 12% of all), similar ones and a draw of the others.
SMILES,Sm TGR block,Shiga inhibitor,CHX counter,FMDV inh
CCCNC(=S)N1CCN(c2nc(-c3ccc(C)cc3)cs2)CC1,9%,-2,13*,?
COc1ccc(C(=O)CCC(=O)Nc2cccc(C(C)=O)c2)cc1,9%,/,/,-12%
O=C(O)CCC/C=C\C[C@@H]1[C@@H](CC[C@@H](O)CCc2ccccc2)[C@H](O)C[C@@H]1O,/,-18,-3,/
Cc1ccc(NC(=O)C2CCN(C(=O)c3cnn(-c4ccccc4)c3-n3cccc3)CC2)cc1,-2%,/,/,-1%
Nc1c(C(=O)Nc2ccccc2)sc2nc(N3CCOCC3)c3c(c12)CCCC3,/,/,/,14%
CCn1c2ccccc2c2cc(CN3CCOc4ccc(C(O)c5cccnc5)cc4C3)ccc21 (stereo not given),/,/,/,-20%
CCOC(=O)Cc1csc(NC(=O)c2sc3nc4cc(C)ccc4cc3c2N)n1,-16%,10,8,-18%
C=C1C(=O)[C@]23C[C@H]1CCC2[C@@]1(C)C(C[C@@H]3O)[C@](C)(C(=O)OC)CC[C@@H]1O (stereo not given in full),/,/,/,20µM*
COc1ccc(NC(=O)CSc2oc(-c3cccs3)nc2S(=O)(=O)c2ccccc2)c(OC)c1,-34%,/,/,?
CCNc1ncc2nc(C)c(=O)n(CCc3ccccc3)c2n1,/,/,/,-11%
CC(=O)c1cnc2cc(-c3cccc(Br)c3)nn2c1C,-5%,91*,39*,47%
COc1ccc(CCNC(=O)CCc2nnc(Cc3ccc4c(c3)OCO4)o2)c(OC)c1,?,-7,-2,-5%
COc1cccc(C2=CC(c3cccc(OC)c3OC)n3nnnc3N2)c1 (stereo not given),40µM*,41*,30*,-12%
CCc1ccccc1NC(=O)CCCSc1nc(-c2ccco2)cc(C(F)(F)F)n1,0%,/,/,-7%
COc1ccc(OC)c(C2=NOC(C(=O)N3CCCc4ccccc43)C2)c1 (stereo not given),-12%,84*,56*,-4%
Cc1nc2cc(-c3ccccc3)nn2c(C)c1CCC(=O)NCCc1ccccc1,-2%,/,/,-14%
Oc1ccccc1C1CC(c2cccs2)=NC(c2ccc(Cl)cc2)N1 (stereo not given),?,50*,37*,-15%
CC1(C(=O)N2CCN(c3ccccc3)CC2)CC1(Cl)Cl (stereo not given),-6%,-25,-2,-10%
CCC(=Nc1ccc(OC)cc1OC)c1c(O)n(C)c(=O)n(C)c1=O,-1%,37,12,32µM*
Cc1ccc(-c2nn(CCC#N)cc2C=C(C#N)C#N)cc1,8.9µM*,-1,10,/
Cc1nc2cc(NC(=O)N3c4ccccc4CC3C)ccc2n1C (stereo not given),-2%,33*,19*,/
Nc1nc2ccccc2n1C(=O)CCc1ccccc1,0%,95*,46*,34%
CCCNc1nc(Cl)nc(Nc2ccc(Cl)cc2)n1,-25%,8,15*,10%
COC(=O)c1sc2cccc(F)c2c1S(=O)(=O)N1CCN(c2cccc(OC)c2)CC1,5%,/,/,-1%
O=C(Nc1cccc(Cl)c1)c1ccc2c(=O)n3c(nc2c1)CCCCC3,4%,102*,41*,-38%
SMILES,Sm TGR block,Shiga inhibitor,CHX counter,FMDV inh
N/C(=N\OC(=O)c1ccc([N+](=O)[O-])cc1)c1ccc(Br)cc1,-14%,/,1,44%
CSc1ccccc1OCc1cc(C(=O)NCCCn2nc(C)cc2C)no1,0%,30,4,-18%
COc1cccc(C(=O)Nc2nc(C)cs2)c1,6%,68*,35*,23%
COc1ccccc1NC(=O)c1ccc(NC(=O)CSc2nnnn2C)cc1,5.6µM*,13,5,-20%
O=C(Cn1c(=O)nc(-c2ccccc2)c2cc(Cl)ccc21)NCCc1ccc(Cl)cc1,8%,/,/,?
O=C(/C=C/c1ccccc1O)c1ccc(Cl)cc1,?,58*,41*,30%
O=C(CCl)N(c1ccccc1)C1CCCCC1,3.2µM*,-26,-6,?
Cc1ccccc1OCc1ccc(-c2nc(C#N)c(NCc3cccnc3)o2)o1,3%,/,/,?
CCOc1ccc2[nH]c3c(NCCO)ncnc3c2c1,-8%,36,20*,13%
Cc1ccc(S(=O)(=O)N2CCC(C(=O)N3CCC3)CC2)cc1,1%,67*,45*,-16%
Nc1nc(Nc2cccc(F)c2)nc(NCc2ccco2)c1[N+](=O)[O-],7%,36,13*,?
NC(=O)N/N=C\c1cc(Br)ccc1O,-13%,-8,2,0%
CCOc1ccc(-c2nnc(NC(=O)CCCOc3cccc(C)c3)o2)cc1,-1%,70*,26*,37%
COc1ccc(S(=O)(=O)CCC(=O)N2CCN(c3ccc(C(C)=O)cc3)CC2)cc1,-10%,56*,15*,-7%
C[C@H](NC(=O)CNC(=O)[C@@H](NC(=O)[C@H](Cc1ccccc1)NC(=O)CNC(=O)CNC[C@@H](N)Cc1ccccc1)[C@@H](C)O)C(=O)N[C@@H](CCCN=C(N)N)C(=O)N[C@@H](CCCCN)C(=O)N[C@@H](CO)C(=O)N[C@@H](C)C(=O)N[C@@H](CCCN=C(N)N)C(=O)N[C@@H](CCCCN)C(N)=O,/,-10,-2,/
Nc1nc(SCc2ccc3c(c2)OCCO3)n[nH]1,3%,71*,21,52%
COc1ccccc1NC(=O)CN(Cc1ccco1)C(=O)c1cc2ccccc2o1,22µM*,16,-2,/
O=C(NNC(=S)Nc1ccc(Br)cc1)c1ccccc1Br,3%,72,11,16%
Cc1ccc(NC(=O)c2nc[nH]c2C(=O)Nc2ccc(C)cc2)cc1,-32%,-6,-3,0%
CN(C)c1ccc(NC(=O)/C=C/c2ccccc2Cl)cc1,-7%,80*,32*,0%
CCc1ccc(C2=NN(C(=O)OC)C(O)(C(F)(F)F)C2)cc1 (stereo not given),14%,62*,37*,/
Cc1c(Cl)cnc(NC(=O)CSc2nnc3ccccn23)c1Cl,0%,84*,22*,53%
C(=N\Nc1ccccn1)/c1cccnc1,3%,/,24*,35%
Cc1ccc(NC(=O)COc2ccc3c(c2)OCO3)c(C)c1,1%,/,/,9%
O=C(NCCCNC(=O)c1ccco1)c1cccc(F)c1,5%,-19,3,6%
SMILES,Sm TGR block,Shiga inhibitor,CHX counter,FMDV inh
O=C1NC(=O)N(c2ccccc2)C(=O)/C1=C/c1coc2ccc(O)cc2c1=O,0%,28*,24*,?
CC(=O)c1ccc(OCc2cc(C(=O)NCCn3nc(C)cc3C)no2)cc1,-16%,63*,81*,47%
Cc1ccc([N+](=O)[O-])c2c1C(N1CCCC1)C(C)(C)O2 (stereo not given),56µM*,19,-6,-6%
O=c1[nH]c(CCl)nc2cc(-c3ccc(F)cc3)sc12,11µM*,56,11,-60%
CCn1cc(C(=O)Nc2ccc(F)c(F)c2)cn1,1%,60*,11*,39%
CNc1nc2c3ccccc3n(C(C)=O)c2s1,0%,-6,9,-10%
COC(=O)C1=C(C)NC(C)=C(C(=O)OCCSc2ccccc2)C1C (stereo not given),/,23*,13*,/
COc1ccc(C(=O)CSc2nc3cc(C(=O)NC4CCCC4)ccc3c(=O)n2CC2CCCO2)cc1 (stereo not given),-2%,/,/,?
COc1ccccc1-c1nnc(SCC(=O)Nc2ccccc2F)o1,-4%,/,/,53%
CC(C)NC(=O)CSc1ncccc1-c1nc2ccccc2[nH]1,2%,24,13*,8%
CCCSc1nc(O)c(C(c2ccc(OC)c(O)c2)c2c(O)nc(SCCC)n(C)c2=O)c(=O)n1C,13µM*,-16,-2,-9%
Cc1ccc(Cc2nc3ccccc3nc2SCC(=O)N2CCCCC2C)cc1 (stereo not given),0%,/,/,?
CC(C)c1nnc(NC(=O)CC(C)c2ccccc2)s1 (stereo not given),75%,18,13,28%
COc1cc(=O)n2c(c1C(=O)N(C)Cc1ccsc1)CCN(Cc1c(C)nc3sccn13)CC2,/,/,/,-9%
Cc1cc(C)c(C#N)c(Sc2ccccc2N)n1,?,72*,32*,0%
